# Compound activity deposited in PubChem BioAssay by National Center for Advancing Translational Sciences (NCATS).
# This is a sample that favours compounds with a hit; in the whole collection about 2.4% have one here.
# D2 antagonist: antagonists of human D2 dopamine receptor; P14416; HEK293 TREx D2 cells, calcium flux, dopamine EC80; inhibition, % at 10 µM; 340,000 compounds, 2% hits; AID 485344; in the data active = inhibition above about 30%; inactive = below that, where a call was filed
# Target sequence (P14416 whole entry, looked up): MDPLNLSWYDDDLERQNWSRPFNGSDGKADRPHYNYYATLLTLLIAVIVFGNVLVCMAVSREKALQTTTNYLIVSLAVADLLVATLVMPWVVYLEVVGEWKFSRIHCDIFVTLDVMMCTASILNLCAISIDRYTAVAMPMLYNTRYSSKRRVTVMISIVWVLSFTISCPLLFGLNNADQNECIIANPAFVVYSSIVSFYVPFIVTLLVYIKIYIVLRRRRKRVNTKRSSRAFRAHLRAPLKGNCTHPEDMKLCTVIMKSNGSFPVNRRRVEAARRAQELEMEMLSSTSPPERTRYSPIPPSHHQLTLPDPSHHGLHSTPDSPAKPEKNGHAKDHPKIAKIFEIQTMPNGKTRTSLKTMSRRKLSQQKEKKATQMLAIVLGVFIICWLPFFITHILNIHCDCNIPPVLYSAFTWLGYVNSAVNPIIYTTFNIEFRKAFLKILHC
#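 Calcium mobilization kinetics were recorded at 1 s intervals in tetracycline-induced HEK293 T-REx D2 cells, first for 180 s after compound addition and then 180 s after EC80 dopamine.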
# D2 ag-1: D2 dopamine receptor (human) agonism. P14416. 340,000 compounds, 0.53% hits. HEK293 T-REx D2 cells, calcium flux agonist mode. activation, % at 2 µM;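 active = activation over 3 SD above normal in the single-dose calcium agonist read, cut at about 30% in these data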
#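 Agonism is scored from calcium flux in a force-coupled, inducible HEK293 cell line expressing D2, read kinetically for 180 s after compound addition against dopamine controls.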
# D2 PAM-1: D2 dopamine receptor (human) potentiation. P14416. HEK293 T-REx D2, calcium flux, EC20 dopamine potentiation. potentiation, % at 10 µM. 340,000 compounds, 0.34% hits;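 active = potentiation over 3 SD above the plate norm, cut at about 30% in these data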
#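 Potentiation of an EC20 dopamine calcium response measured kinetically over 180 s, after a preceding 180 s compound-only read flagging agonists. Cells: inducible Hek293 Trex D2 line, 4000/well, cultured overnight at 30 C before dye loading.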
# D2 PAM-2: positive allosteric modulators of human D2 dopamine receptor | DiscoveRx D2 beta-arrestin cells, luminescence, 90 min; 100% = 57 uM dopamine signal | 360,000 compounds, 0.23% hits | potentiation, % (concentration not given with the values); in the data active = potentiation above about 50%
#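 PathHunter beta-arrestin assay in DiscoveRx D2 cells. Compounds were added with an EC20 of dopamine (50 nM final) for 90 min at 37 deg C. Luminescence was read 1 h after detection reagent, with 57 uM dopamine as the EC100 control.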
# D2 ag-2: activates the human D2 dopamine receptor; P14416; DiscoveRx PathHunter D2 beta-arrestin, luminescence, 90 min; 100% = 57 uM dopamine signal; activation, % (no concentration beside the values); 360,000 compounds, 0.084% hits; AID 624465; in the data active = activation above about 40%
#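 Agonist mode: compounds alone added to overnight-plated D2 PathHunter cells for 90 min at 37 C, with 57 uM final dopamine (EC100) defining full response. Beta-arrestin recruitment detected by chemiluminescent reagent, read after 1 h at ambient temperature.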
# Hits are given with their value; n = inactive; u = inconclusive; x = no result shown.
SMILES,D2 antagonist,D2 ag-1,D2 PAM-1,D2 PAM-2,D2 ag-2
CN1CCN(/C(=N\O)c2nonc2N)CC1,n,n,n,n,n
CCCNC(=O)C1=C(C)C(=O)OC12CCC(C)CC2 (stereo unspecified),n,n,n,n,n
Cc1ccccc1/C=C\c1nc2ccccc2c(=O)[nH]1,33.1,n,n,n,n
CCC(C(=O)Nc1cc(OC)ccc1OC)n1c(C)c2cnn(-c3ccccc3)c(=O)c2c1C (stereo unspecified),x,n,n,x,x
O=C(NC1CCCCC1)[C@H](O)[C@@H](O)C(=O)NC1CCCCC1,48.9,n,n,n,n
COc1ccc(CNC(=O)c2ccc(-c3nc(CSc4ccccc4)c(C)o3)cc2)cc1OC,x,n,n,x,x
COc1cc(OC)cc(C(=O)NCCc2csc(-c3ccc(C(F)(F)F)cc3)n2)c1,x,n,n,x,x
CC(C)(C)OC(=O)N1CCCC1C(=O)NC(Cc1ccccc1)C(=O)O (stereo unspecified),31.8,n,n,n,n
O=C(Nc1nc2ccccc2[nH]1)c1ccc(OC(F)F)cc1,n,n,n,n,n
CC1CCc2cc(F)ccc2N1S(=O)(=O)c1ccc(Cl)nc1 (stereo unspecified),35.4,n,n,n,n
CC(C)C(NC(=O)c1ccc(C(C)(C)C)cc1)C(=O)Nc1cccc(S(N)(=O)=O)c1 (stereo unspecified),n,n,37,n,n
Cc1ccc(C(=O)NCN2CCN(c3ccccc3)CC2)cc1,n,n,n,n,n
CCc1ccccc1NC(=O)Cn1c(=O)nc(-c2ccccc2)c2ccccc21,x,n,n,x,x
O=[N+]([O-])c1nn(-c2ccc3c(c2)OCCO3)n(O)c1=NCCC1=CCCCC1,n,n,n,147.0,u
Cc1cc(C)c(NC(=O)COC(=O)c2cccc3c2C(=O)c2ccccc2C3=O)c(C)c1,n,n,n,55,n
CC(=O)N1CCN(c2ccc([N+](=O)[O-])cc2)CC1,n,n,n,n,n
CCN(CC)S(=O)(=O)c1cc(NC(=O)C2CCN(c3ncnc4sc(C)c(C)c34)CC2)ccc1Cl,36,n,n,n,n
CCN(Cc1ccccc1)C(c1cccs1)c1nnnn1C1CCCCC1 (stereo unspecified),n,n,n,n,n
Cc1ccccc1CNC(=O)CCC(=O)N1CCSc2ccccc21,x,n,n,x,x
Cc1cccc(-c2nc3ccccc3n3c(-c4ccccc4)c4c(=O)n(C)c(=O)n(C)c4c23)c1,x,n,n,x,x
O=C(Nc1nc2ccc(F)cc2s1)C1CCN(S(=O)(=O)c2cc([N+](=O)[O-])ccc2Cl)CC1,n,n,n,u,n
C=CCn1c(O)c(C(CC)=NCc2cccnc2)c(=O)[nH]c1=O,42.0,n,n,n,n
NC(=O)C(c1ccccc1)C1CCCCC1 (stereo unspecified),52,n,n,n,n
COCCn1nnnc1CN1CCC(Cc2ccccc2)CC1,n,n,38,n,n
COc1ccc(/C=C2\SC(c3ccc(C)cc3)=NC2=O)cc1OC,n,n,n,n,n
SMILES,D2 antagonist,D2 ag-1,D2 PAM-1,D2 PAM-2,D2 ag-2
COc1cccc(CNC(=O)CN2C(=O)N(c3ccc(C)cc3C)S(=O)(=O)c3ccccc32)c1OC,x,n,n,x,x
NS(=O)(=O)c1ccc2c(c1)C(=NO)c1cc(S(N)(=O)=O)ccc1-2,n,n,n,n,n
COc1cccc(-c2cc(C(=O)Nc3cc(OC)c(OC)c(OC)c3)no2)c1,44,n,n,n,n
CN1C(=O)c2ccccc2Sc2ccc(NC(=O)COc3ccc(F)cc3)cc21,x,n,n,x,x
O=C(O)C1CC=CCC1C(=O)NCCCCc1ccccc1 (stereo unspecified),34,n,n,n,n
COc1ccc(CN2CCC(C(=O)Nc3ccc(Oc4ccccc4)nc3)CC2)cc1F,n,n,n,n,n
Cc1ccc(CN2C(=O)c3ccccc3CC2(C)C(=O)NC2CCCCC2)cc1 (stereo unspecified),x,x,n,x,x
CN1/C(=C\C(=O)Nc2ccc(Cl)cc2)C(C)(C)c2ccccc21,n,n,n,n,n
CC(COc1ccccc1)N1CCC(CO)(CCc2ccccc2)CC1 (stereo unspecified),52,n,n,n,n
COc1ccc(-c2[nH]ncc2/C=N/NC(=O)c2ccc(Br)cc2)c(OC)c1,48,n,n,n,n
COc1ccc(NCc2cc3cc4c(cc3n(CC(=O)Nc3cc(C)ccc3C)c2=O)OCCO4)cc1,x,n,n,x,x
COc1ccc(S(=O)(=O)Nc2cccc(N(C)S(C)(=O)=O)c2)cc1Br,n,n,n,n,n
O=C(COC(=O)c1c(F)cccc1F)Nc1ccc2[nH]c(=O)[nH]c2c1,64.7,n,n,n,n
Cc1ccc(-c2nnc(N(C)C(=O)c3cccnc3)s2)cn1,n,n,n,n,n
CCCCNC(=O)c1c(-c2ccccc2)c(-c2ccccc2)nn(C)c1=O,x,n,n,x,x
O=C(NCc1cccnc1)c1ccc(-c2cccc(Cl)c2Cl)o1,59,n,n,n,n
CCN(CC)c1cc(C)c2cc(NC(=O)/C=C/c3cc(OC)c(OC)c(OC)c3)ccc2n1,x,n,n,x,x
COc1ccccc1-n1c(SCC(=O)N2CCOCC2)nc2cccnc21,60,n,n,n,n
Cc1ccc(-c2nnc(N3CCN(C(=O)CSc4ncn[nH]4)CC3)c3ccccc23)cc1,47,n,x,n,n
COc1ccc(/C=C/C(=O)Nc2ccccc2)cc1OC,30,n,n,n,n
Cc1ccc(NC(=O)C2CCC(CNS(=O)(=O)c3ccc4c(c3)CCCC(=O)N4)CC2)cc1F (stereo unspecified),x,x,n,x,x
Cc1ccc2c(c1)nc(SCC(O)c1ccc(Br)cc1)n2C (stereo unspecified),x,n,n,x,x
Cc1onc(C(=O)Nc2cccnc2Cl)c1[N+](=O)[O-],n,n,n,n,n
Cc1ccc(-c2nnc(N(C)C(=O)c3cccnc3)s2)cc1,n,n,38,n,n
CCOC(=O)c1c(S(=O)(=O)NCC2CCN(CCc3cccs3)CC2)c(C)n(C)c1C,43.2,n,n,n,n
